± gives the standard deviation of the averaged measurements.
The compounds below were run on SUM149 (assay: percent difference in area under dose-response curve of relative cell number, RPMI vs HPLM; higher = drug relatively more effective in HPLM than RPMI (negative = less effective in HPLM)). Conditions: treatment time: 72 h; dose range: 10-point, 1 nM to 20 µM; media compared: RPMI vs HPLM.

SMILES | percent difference in area under dose-response curve [%]
CN[C@H]1CN(c2ccc3c(=O)c(C(=O)O)cn(-c4nccs4)c3n2)C[C@@H]1OC [Voreloxin] | -18
Clc1ccc(C(c2ccccc2Cl)C(Cl)Cl)cc1 (stereo not given) [Mitotane] | -3.24
CCCCc1nc2cc(/C=C/C(=O)NO)ccc2n1CCN(CC)CC | 0.47
S=c1[nH]cnc2nc[nH]c12 [Mercaptopurine] | -43.4
Oc1cccc(-c2nc(N3CCOCC3)c3oc4ncccc4c3n2)c1 | 3.18
CC(=O)Nc1nc(C)c(-c2ccc(Cl)c(S(=O)(=O)NCCO)c2)s1 | -8.79
CCN(CC)C(=S)SSC(=S)N(CC)CC [Disulfiram] | -27.1 ± 6.8
C#Cc1cccc(Nc2ncnc3cc(OC)c(OCCCCCCC(=O)NO)cc23)c1 | 8.57
COc1ccc2cc(-c3nc(-c4ccc([S+](C)[O-])cc4)[nH]c3-c3ccncc3)ccc2c1 (stereo not given) [Tie2_kinase_inhibitor] | -0.194
C=C1/C(=C\C=C2/CCC[C@]3(C)[C@@H]([C@H](C)/C=C/[C@H](C)C(C)C)CC[C@@H]23)C[C@@H](O)C[C@@H]1O [Doxercalciferol] | -7.1
Clc1ccc(Nc2nnc(Cc3ccncc3)c3ccccc23)cc1 [Vatalanib_2HCl] | -4.56
C=CC(=O)N1CCC[C@@H](n2nc(-c3ccc(Oc4ccccc4)cc3)c3c(N)ncnc32)C1 | 7.26
Cc1nccn1-c1ccc(Sc2cccc(C3(C(N)=O)CCOCC3)c2)cc1 | -9.07
CCn1c(-c2nonc2N)nc2c(C#CC(C)(C)O)ncc(OC[C@H]3CCCNC3)c21 | 4.22
O=C(NC1CCNCC1)c1n[nH]cc1NC(=O)c1c(Cl)cccc1Cl | -11.2
